The values that follow come from PubChem BioAssay (NCATS).

Unmarked numbers belong to inactive results. Inconclusive results are not listed. Activity calls are given as the source filed them. Unless noted, calls come from the whole dose curve; as a rule, active = well fitted curve in the direction sought with a large enough effect; inconclusive = small, poorly fitted or top-dose-only effect, or another doubt; inactive = no such curve, though single readings can be large; an effect the other way counts as inactive or inconclusive.

Assay [1] addresses Lysosomal acid glucosylceramidase (Homo sapiens) (UniProt P04062). Put plainly: Glucocerebrosidase-p2 (AID 348; in the data active = potency below about 10 µM; note: potency is the fitted concentration of half-maximal effect). Conditions: purified GBA, blue fluorogenic substrate, 40 min. Put shortly: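 Compounds titrated from 0.6 nM upwards against 0.2 nM enzyme in pH 5.9 citric acid/KH2PO4, taurocholate, tween-20; blue fluorogenic substrate 80 uM, 40 min room temperature, stopped and read Ex 365/Em 440 for AC50.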

Assay [2] can be described thus: AP1 Signaling Pathway (AID 357; active = well fitted curve in either direction with a large enough effect, not every such curve was filed as active; note: % is set by controls: 0 for no effect and ±100 for the full control effect). Conditions: ME-180 AP-1-bla reporter, EGF-induced, beta-lactamase ratio, 5 h; at 7.69 µM (top of the series) unless noted. Put shortly: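 Read-out was the 460nm/530nm emission ratio (excitation 405nm) after CCF4 loading for 2.5 hours at room temperature. Cells carried an AP-1-driven beta-lactamase reporter, were stimulated with EC50 EGF plus compound for 5 hours, and AC50 values came from titrations.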

Assay [3] addresses Cytochrome P450 1A2 (Homo sapiens) (UniProt P05177). In words: p450-cyp1a2 (AID 410; calls by dose curve; note: potency is the fitted concentration of half-maximal effect). The following applies: recombinant CYP1A2, luciferin-ME demethylation, luminescence; series mostly up to 57 µM. Put shortly: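 Inhibition was calculated relative to 57 uM furafylline (full inhibition). The reaction used human CYP1A2 at 20nM with Luciferin-ME at its Km, 100uM, driven by an NADPH-regenerating system for 60 min at room temperature.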

Assay [4] is described as follows: NFAT Signaling Pathway (AID 444; active = well fitted curve in either direction with a large enough effect, not every such curve was filed as active;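 note: carbachol stimulus at about its EC50 of 1 µM final; % is set by controls: 0 for no effect and ±100 for the full control effect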). Conditions: Jurkat NFAT-bla M1, carbachol, beta-lactamase ratio, 5 h; at 7.69 µM (top of the series) unless noted. The method in brief:
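Jurkat cells carrying an NFAT-driven β-lactamase reporter and co-transfected muscarinic M1 receptor were treated with compound plus carbachol (1 uM final, an EC50 level) for 5 h at 37 °C. CCF4 loading followed for 1 h at RT; 460/530 nm ratio gave %activity.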

The nature of assay [5]: Stat Signaling Pathway (AID 446; active = well fitted curve in either direction with a large enough effect, not every such curve was filed as active;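 note: ME-180 cervical cancer cells given 40 pM IL-6 alongside compound; SIE-controlled beta-lactamase reporter measured as 460/530 nm FRET emission ratio; % is set by controls: 0 for no effect and ±100 for the full control effect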). The following applies: ME-180 (cervical carcinoma) SIE beta-lactamase reporter, IL-6 stimulated, 5 h; at 7.69 µM (top of the series) unless noted. The method in brief:
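ME-180 cells carrying a SIE-driven beta-lactamase reporter are stimulated with 40 pM IL-6 for 5 h at 37C in the presence of compound. The 460/530 nm FRET substrate ratio is read after 2.5 h at RT. Data are normalised to 300 pM IL-6 and to 125 nM JAK inhibitor controls.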

Assay [6] concerns the target Glucocorticoid receptor (Homo sapiens) (UniProt P04150). Put plainly: GR-GFP Redistribution (AID 450;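 active = compounds whose dose series gives a full or clear partial fitted curve of increased nuclear translocation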; note: potency is the fitted concentration of half-maximal effect). The following applies: U2OS GR-GFP nuclear translocation, laser cytometry, 2 h.
The target is the same in assay [7]. In words: GR-EFC Redistribution (AID 451; calls by dose curve; note: potency is the fitted concentration of half-maximal effect). The following applies: CHO-K1 GR-EFC translocation, beta-gal luminescence, 2 h. The method in brief:
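CHO-K1 cells stably expressing nuclear-localized β-gal enzyme acceptor and GR fused C-terminally to the enzyme donor fragment; ligand-driven nuclear translocation restores β-gal by complementation. Compounds titrated up to 46 uM final, 2 h at 37 °C; luminescence read.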

For assay [8], the target named is Mitogen-activated protein kinase 10 (Mus musculus) (UniProt Q61831). In words: JNK3 AlphaScreen Assay (AID 530; active = well fitted curve in either direction with a large enough effect, not every such curve was filed as active;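 note: kinase came from lysate of stimulated human HepG2 cells; % is set by controls: 0 for no effect and ±100 for the full control effect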). Conditions: JNK3 lysate, c-Jun phosphorylation; series mostly up to 57.1 µM. Put shortly: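 JNK3 came from HepG2 lysates pre-activated with IL-1beta and TNF-alpha and phosphorylated biotinylated GST-cJun (1-79) at 10 uM ATP, pH 7.6, room temperature. Compounds were titrated. AlphaScreen signal used anti-phospho-cJun (Ser73) antibody.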

The target of assay [9] is 3',5'-cyclic-AMP phosphodiesterase 4B (Homo sapiens) (UniProt Q07343). Put plainly: qHTS Assay for Inhibitors of PDE-IV (AID 607; active = well fitted activation curve with a large enough effect in the main read-out, with a control signal flat, not every such curve was filed as active; note: % of control where 0% means no effect). Conditions: HEK293 ACTOne CNG channel cells, membrane potential fluorescence; series mostly up to 22.9 µM. Put shortly:
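HEK293 ACTOne cells with CNG channel (1000/well), endogenous PDE4; membrane potential dye, compounds up to 22.9 uM final. Fluorescence Ex 535/Em 590; RO 20-1724 (100 uM final) as reference.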

Assay [10] addresses Cytochrome P450 3A4 (Homo sapiens) (UniProt P08684). Put plainly: qHTS Assay for Activators of Cytochrome P450 3A4 (AID 885). Note: nearly all actives have a fitted effect of over 65% in size. Conditions: recombinant CYP3A4, Luciferin-PPXE luminescence, 60 min; series mostly up to 57.1 µM. Put shortly: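 Human CYP3A4 (20 nM) with Luciferin-PPXE at 25 uM (its KM) in 200 mM KPO4; 10 min compound preincubation, then NADPH regeneration and 60 min reaction at RT. Luciferin read by luminescence; normalized to 57 uM ketoconazole full inhibition.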
A general note: Quantitative high-throughput screening tests each substance at several concentrations.

For assay [11], the target named is Dual specificity protein kinase CLK4 (Homo sapiens) (UniProt Q9HAZ1). In words: qHTS Assay for Inhibitors of CDC-like Kinase 4 (Kinase-Glo Assay) (AID 1770). Note: nearly all actives have a fitted effect of over 65% in size. Note: potency is the fitted concentration of half-maximal effect. Conditions: recombinant Clk4, Kinase-Glo ATP depletion luminescence; series mostly up to 66.7 µM. Put shortly: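 Recombinant human Clk4 (25 nM) phosphorylated RS repeat peptide (100 uM) with 1 uM ATP in Tris pH 7.5/MgCl2/EGTA/DTT/Triton buffer for 4.5 h at room temperature. Residual ATP was quantified by Kinase-Glo luciferase luminescence.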
Chain of Dual specificity protein kinase CLK4 (Homo sapiens) (Q9HAZ1 whole entry, looked up): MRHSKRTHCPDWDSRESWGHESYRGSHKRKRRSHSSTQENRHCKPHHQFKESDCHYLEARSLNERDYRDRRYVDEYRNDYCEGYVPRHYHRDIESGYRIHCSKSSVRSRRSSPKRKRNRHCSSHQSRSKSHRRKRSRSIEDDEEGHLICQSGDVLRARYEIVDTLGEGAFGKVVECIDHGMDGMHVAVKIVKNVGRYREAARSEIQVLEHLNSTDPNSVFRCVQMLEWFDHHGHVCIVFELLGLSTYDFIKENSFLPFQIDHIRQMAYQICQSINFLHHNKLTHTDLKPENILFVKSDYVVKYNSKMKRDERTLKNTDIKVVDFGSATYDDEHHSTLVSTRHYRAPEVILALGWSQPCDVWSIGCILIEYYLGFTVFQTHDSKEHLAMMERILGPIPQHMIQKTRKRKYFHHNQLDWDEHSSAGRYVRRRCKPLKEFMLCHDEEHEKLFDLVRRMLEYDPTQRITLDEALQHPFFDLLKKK

Assay [12] has the same target. In words: qHTS Assay for Inhibitors of CDC-like Kinase 4 (ADP-Glo Assay) (AID 1771). Note: nearly all actives have a fitted effect of over 70% in size. Note: potency is the fitted concentration of half-maximal effect. Conditions: recombinant CLK4, ADP-Glo luminescence; series mostly up to 80 µM. Put shortly:
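Kinase reaction: Clk4 at 25 nM, RS repeat peptide substrate at 100 uM, ATP at 1 uM, 1 hr, room temperature. Product ADP detected as luciferase signal via ADP-Glo.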

Assay [13] shares this target. In words: qHTS Assay for Inhibitors of CDC-like Kinase 4 (ADP-FP Assay) (AID 1795). Note: nearly all actives have a fitted effect of over 60% in size. Note: potency is the fitted concentration of half-maximal effect. The following applies: Transcreener ADP fluorescence polarization; series mostly up to 50 µM. Put shortly: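 Recombinant human Clk4 (6.25 nM) phosphorylated RS repeat peptide (100 uM) with 1 uM ATP in Tris pH 7.5/MgCl2/EGTA/DTT/Triton buffer for one hour. ADP was quantified by Transcreener competitive fluorescence polarization against an ADP calibration curve.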

In assay [14] the target is Ubiquitin carboxyl-terminal hydrolase 1 (Homo sapiens) (UniProt O94782). In words: Inhibitors of USP1/UAF1: Pilot qHTS (AID 504865).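 Note: rhodamine fluorescence freed from ubiquitin-rhodamine substrate followed over time; top concentration of the series differs between compounds; % is set by controls: 0 for no effect and ±100 for the full control effect; nearly all actives have a fitted effect of over 35% in size.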 The following applies: purified USP1/UAF1, Ub-rhodamine cleavage fluorescence; series mostly up to 54.9 µM. Put shortly: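 USP1/UAF1 complex (1nM) preincubated with compound 15 min at room temperature, then Ub-Rho substrate (150nM final) added. Fluorescence read kinetically at 480/540 nm, 6 reads every 60 seconds. Buffer: 50mM HEPES pH 7.8, 0.5mM EDTA, 0.1 mg/ml BSA, 1mM TCEP, 0.01% Tween-20.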
Chain of Ubiquitin carboxyl-terminal hydrolase 1 (Homo sapiens) (O94782 whole entry, looked up): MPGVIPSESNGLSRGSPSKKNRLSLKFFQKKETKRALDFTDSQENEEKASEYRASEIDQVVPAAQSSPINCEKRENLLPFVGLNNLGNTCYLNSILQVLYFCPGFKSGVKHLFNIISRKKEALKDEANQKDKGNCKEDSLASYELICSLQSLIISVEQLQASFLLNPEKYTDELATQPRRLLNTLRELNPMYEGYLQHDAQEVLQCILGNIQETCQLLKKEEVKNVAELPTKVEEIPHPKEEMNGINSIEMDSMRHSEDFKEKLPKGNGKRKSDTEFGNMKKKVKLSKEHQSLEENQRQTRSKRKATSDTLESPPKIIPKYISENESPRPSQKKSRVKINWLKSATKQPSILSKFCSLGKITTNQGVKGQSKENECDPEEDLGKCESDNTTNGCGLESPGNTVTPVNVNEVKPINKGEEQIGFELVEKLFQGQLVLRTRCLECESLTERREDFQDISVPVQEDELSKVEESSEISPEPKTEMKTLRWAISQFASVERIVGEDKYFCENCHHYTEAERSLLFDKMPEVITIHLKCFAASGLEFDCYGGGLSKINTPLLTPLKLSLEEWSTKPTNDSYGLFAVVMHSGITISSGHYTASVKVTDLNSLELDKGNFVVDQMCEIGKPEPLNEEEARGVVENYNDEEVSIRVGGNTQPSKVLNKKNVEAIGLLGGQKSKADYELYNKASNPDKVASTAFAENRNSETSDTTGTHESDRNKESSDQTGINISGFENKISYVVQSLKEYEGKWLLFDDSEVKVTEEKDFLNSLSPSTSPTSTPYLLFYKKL

Assay [15] in a line: Primary qHTS for small molecule stabilizers of the endoplasmic reticulum resident proteome: Secreted ER Calcium Modulated Protein (SERCaMP) assay (AID 1508630). Note: % is set by controls: 0 for no effect and ±100 for the full control effect. The following applies: SH-SY5Y GLuc-SERCaMP (Gaussia luciferase released on ER calcium loss) secretion, thapsigargin, luminescence; series mostly up to 38.4 µM. Put shortly:
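GLuc-SERCaMP-expressing SH-SY5Y cells, pretreated 16 h with compound, are challenged with thapsigargin to empty ER calcium stores; after 4 h, coelenterazine is added directly to the medium and luminescence is imaged.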

The target of assay [16] is Cytochrome P450 3A4 (Homo sapiens) (UniProt P08684). Put plainly: qHTS Assay for Inhibitors and Substrates of Cytochrome P450 3A4 (AID 884). Note: potency is the fitted concentration of half-maximal effect; nearly all actives have a fitted effect of over 50% in size. The following applies: recombinant CYP3A4, Luciferin-PPXE luminescence; series mostly up to 57.1 µM. Put shortly: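 20 nM human CYP3A4 with 25 uM Luciferin-PPXE (at KM) in 200 mM KPO4, preincubated 10 min with compound; NADPH regeneration started a 60 min RT reaction. Luciferin detected by luminescence, normalized to 57 uM ketoconazole as full inhibition.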
Chain of Cytochrome P450 3A4 (Homo sapiens) (P08684 whole entry, looked up): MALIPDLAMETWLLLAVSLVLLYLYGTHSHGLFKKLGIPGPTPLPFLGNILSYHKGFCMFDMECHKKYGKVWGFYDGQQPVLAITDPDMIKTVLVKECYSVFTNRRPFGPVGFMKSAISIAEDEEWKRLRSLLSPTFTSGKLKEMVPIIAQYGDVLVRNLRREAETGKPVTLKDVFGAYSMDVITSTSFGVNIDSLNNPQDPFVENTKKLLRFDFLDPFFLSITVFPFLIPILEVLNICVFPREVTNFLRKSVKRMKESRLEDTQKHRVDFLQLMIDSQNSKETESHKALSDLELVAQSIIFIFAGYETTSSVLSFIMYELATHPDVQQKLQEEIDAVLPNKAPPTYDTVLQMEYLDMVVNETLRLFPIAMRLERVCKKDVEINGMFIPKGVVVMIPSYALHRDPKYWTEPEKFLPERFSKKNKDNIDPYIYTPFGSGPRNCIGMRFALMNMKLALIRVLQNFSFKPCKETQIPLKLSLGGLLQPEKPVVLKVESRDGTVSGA

Chain of Lysosomal acid glucosylceramidase (Homo sapiens) (P04062 whole entry, looked up): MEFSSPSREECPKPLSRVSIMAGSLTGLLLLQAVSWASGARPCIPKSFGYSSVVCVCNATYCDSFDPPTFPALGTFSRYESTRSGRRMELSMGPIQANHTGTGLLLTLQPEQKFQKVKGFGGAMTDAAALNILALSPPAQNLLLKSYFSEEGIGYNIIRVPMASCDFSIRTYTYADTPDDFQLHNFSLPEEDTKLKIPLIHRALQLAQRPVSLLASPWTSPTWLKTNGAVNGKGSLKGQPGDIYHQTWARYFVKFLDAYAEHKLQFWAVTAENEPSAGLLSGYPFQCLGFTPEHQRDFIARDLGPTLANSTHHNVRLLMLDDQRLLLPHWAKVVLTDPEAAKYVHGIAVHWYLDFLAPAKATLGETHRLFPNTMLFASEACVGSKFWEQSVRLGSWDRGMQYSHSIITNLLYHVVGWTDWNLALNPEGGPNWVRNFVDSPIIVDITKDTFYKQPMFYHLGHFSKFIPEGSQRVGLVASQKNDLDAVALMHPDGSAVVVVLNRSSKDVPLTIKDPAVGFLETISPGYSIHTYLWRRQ
Chain of 3',5'-cyclic-AMP phosphodiesterase 4B (Homo sapiens) (Q07343 whole entry, looked up): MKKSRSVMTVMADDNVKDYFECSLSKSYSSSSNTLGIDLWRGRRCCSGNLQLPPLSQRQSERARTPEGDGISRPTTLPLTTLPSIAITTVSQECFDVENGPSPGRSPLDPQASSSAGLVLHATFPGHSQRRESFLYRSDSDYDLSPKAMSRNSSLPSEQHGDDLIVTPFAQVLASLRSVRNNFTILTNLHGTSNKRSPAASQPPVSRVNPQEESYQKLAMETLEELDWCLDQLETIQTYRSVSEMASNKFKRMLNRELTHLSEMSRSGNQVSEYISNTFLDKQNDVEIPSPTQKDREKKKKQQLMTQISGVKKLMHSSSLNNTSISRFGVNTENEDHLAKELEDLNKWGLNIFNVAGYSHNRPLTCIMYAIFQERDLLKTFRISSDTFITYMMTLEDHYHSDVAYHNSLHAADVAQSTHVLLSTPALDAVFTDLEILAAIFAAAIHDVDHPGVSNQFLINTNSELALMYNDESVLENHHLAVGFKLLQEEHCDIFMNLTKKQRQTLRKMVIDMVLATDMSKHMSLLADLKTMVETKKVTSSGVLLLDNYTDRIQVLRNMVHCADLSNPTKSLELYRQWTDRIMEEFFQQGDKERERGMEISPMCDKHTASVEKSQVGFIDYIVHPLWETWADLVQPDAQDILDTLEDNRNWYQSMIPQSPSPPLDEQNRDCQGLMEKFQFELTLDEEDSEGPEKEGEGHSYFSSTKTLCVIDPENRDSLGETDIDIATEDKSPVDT
Chain of Cytochrome P450 1A2 (Homo sapiens) (P05177 whole entry, looked up): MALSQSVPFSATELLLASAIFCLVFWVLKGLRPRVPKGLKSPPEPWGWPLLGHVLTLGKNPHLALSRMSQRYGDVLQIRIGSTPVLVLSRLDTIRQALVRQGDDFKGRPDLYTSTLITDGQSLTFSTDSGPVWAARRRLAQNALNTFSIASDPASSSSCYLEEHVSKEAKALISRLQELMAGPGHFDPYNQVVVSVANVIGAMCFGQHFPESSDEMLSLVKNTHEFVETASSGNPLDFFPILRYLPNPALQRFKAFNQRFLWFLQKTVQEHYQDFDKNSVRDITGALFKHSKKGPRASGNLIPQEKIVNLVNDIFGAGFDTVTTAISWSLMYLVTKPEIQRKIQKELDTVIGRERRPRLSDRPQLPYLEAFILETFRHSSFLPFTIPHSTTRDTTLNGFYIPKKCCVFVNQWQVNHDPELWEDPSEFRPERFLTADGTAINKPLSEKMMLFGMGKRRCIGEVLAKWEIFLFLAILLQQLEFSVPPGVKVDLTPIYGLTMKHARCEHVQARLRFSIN
Chain of Glucocorticoid receptor (Homo sapiens) (P04150 whole entry, looked up): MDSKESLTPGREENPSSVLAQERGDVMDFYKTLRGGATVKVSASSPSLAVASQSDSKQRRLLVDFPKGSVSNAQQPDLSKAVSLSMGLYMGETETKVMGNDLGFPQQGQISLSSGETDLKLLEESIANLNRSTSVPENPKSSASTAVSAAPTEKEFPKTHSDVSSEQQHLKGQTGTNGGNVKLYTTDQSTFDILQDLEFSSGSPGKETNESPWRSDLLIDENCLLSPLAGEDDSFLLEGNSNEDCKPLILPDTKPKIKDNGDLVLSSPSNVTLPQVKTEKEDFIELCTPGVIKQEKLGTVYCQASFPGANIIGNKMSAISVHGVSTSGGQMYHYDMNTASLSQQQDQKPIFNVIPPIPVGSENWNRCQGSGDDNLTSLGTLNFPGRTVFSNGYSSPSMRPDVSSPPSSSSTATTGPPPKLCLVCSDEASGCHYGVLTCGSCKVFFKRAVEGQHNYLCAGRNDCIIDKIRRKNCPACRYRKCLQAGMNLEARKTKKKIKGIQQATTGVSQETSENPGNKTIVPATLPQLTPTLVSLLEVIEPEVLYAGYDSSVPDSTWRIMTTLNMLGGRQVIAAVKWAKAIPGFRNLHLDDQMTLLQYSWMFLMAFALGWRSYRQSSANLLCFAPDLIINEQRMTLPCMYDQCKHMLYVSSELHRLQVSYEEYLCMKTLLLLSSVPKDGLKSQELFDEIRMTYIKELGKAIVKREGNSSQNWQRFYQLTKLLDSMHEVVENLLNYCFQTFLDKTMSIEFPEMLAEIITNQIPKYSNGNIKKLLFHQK

As to `CNc1ccnc(-c2ccccc2C)n1`, the Potency in assay [1] is > 11.4 µM; in assay [3] it was 5.01 µM (active); in assay [6], > 46 µM; in assay [7], > 46 µM. Moreover, the activity change, negative = inhibition in [2] is 0.123%; in [4], 13%. Also, the activity, negative = inhibition in [5] is 6.43%. Besides, the Potency result in assay [8], in assay [9], in assay [10], in assay [11], in [12] and in assay [13] was “inactive” each time. Besides, the Potency result in [14] was “inactive”. Besides, the outcome in assay [15] was inactive.
Regarding `Cc1cccc(CNc2ncncc2-c2cccnc2)c1`, the Potency in assay [1] is > 11.4 µM; in assay [3] it was 0.794 µM (active); in assay [6], > 46 µM; in assay [7] it was > 46 µM; in assay [16], 0.631 µM (active). Also, the figures for the activity change, negative = inhibition in assay [2] and in [4] were 11.8% and 12%, respectively. Besides, in [5], the activity, negative = inhibition is 10.4%. Besides, the Potency result in assay [8], in assay [9], in assay [10], in assay [11], in [12] and in [13] was “inactive” throughout. The Potency result in assay [14] is “inactive”. Further, the result in assay [15] was inactive.
On to `COc1ncc2nc(-c3ccc(F)cc3)c(=O)n(Cc3ccc(F)cc3)c2n1`, for which the Potency in assay [1] was > 11.4 µM; in assay [3], 1.58 µM (active); in [6] it was > 9.22 µM; in assay [7], > 46 µM; in assay [16], 3.16 µM (active). The activity change, negative = inhibition in assay [2] was 1.72%; in assay [4], -1.74%. Moreover, the activity, negative = inhibition in assay [5] is -13.2%. In addition, the Potency entry in [8], in assay [9], in assay [10], in assay [11], in assay [12] and in assay [13] was “inactive” each time. Moreover, in [14], the Potency entry was “inactive”. Moreover, the outcome in [15] was inactive.
Take `CN(C)C(=O)c1ccc(-c2cncnc2NCc2ccccc2)cc1`: the Potency in [1] was > 11.4 µM; in [3], 20 µM (active); in [6] it was > 46 µM; in assay [7], > 46 µM; in [16] it was 2.51 µM (active). Moreover, the activity change, negative = inhibition in [2] was 8.88%; in assay [4] it was -3.31%. Besides, in assay [5], the activity, negative = inhibition is 9.3%. Also, the Potency result in [8], in [9], in [10], in assay [11], in assay [12] and in assay [13] was “inactive” in each case. Moreover, the Potency result in assay [14] was “inactive”. In [15], the outcome was inactive.
On to `c1cncc(-c2cc(-n3ccnc3)ncn2)c1`, for which the Potency in assay [1] was > 11.4 µM; in assay [3], 0.1 µM (active); in [6] it was > 46 µM; in assay [7], > 46 µM; in assay [16], 1.58 µM (active); in assay [11] it was 0.794 µM (active). In addition, the Potency in [12] was 0.708 µM (active); in assay [13], 0.501 µM (active). Besides, the activity change, negative = inhibition was -4.01% in assay [2] and 4.07% in assay [4]. The activity, negative = inhibition in [5] was 14.8%. The Potency entry in assay [8], in assay [9], in [10] and in [14] was “inactive” in each case. Besides, the result in assay [15] was inactive.
